Measured values as given in PubChem BioAssay (NCI).
Where “and” joins values, the source holds several entries; their conditions need not be identical. Equal entries are not always repeated. Compounds without any hit were thinned out: in the full panel of roughly 83,000, 20% have a hit.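 Activity criterion: percent growth below 10, measured after cells in 96-well plates were exposed to a single compound concentration for 48 hours.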 Calls of active or inactive are those of the source.

Each compound was assayed on CCRF-CEM leukemia (assay: NCI-60 one-dose screen, 48 h (100 = growth as untreated, 0 = no growth, -100 = all killed)). Conditions: 10 µM unless noted.
With `C=CCN1C=CC(=O)[C@H](O[Si](C)(C)C(C)(C)C)[C@@H]1/C=C/c1ccccc1` the growth was -33.8% [100 µM] (active).
In the case of `Cc1ccc(-c2nc3nc(-c4ccc(Cl)cc4)nc(N4CCCNCC4)c3o2)cc1`, the growth was -72.6% (active).
With `CC1=C2[C@@H](CC1)[C@]1(C)O[C@@](C3CC3)(C[C@H]1OC(=O)CO)[C@H]2OC(=O)/C=C/c1ccccc1` the growth was 90.3% (inactive).
With `CCN1CCN(C(=O)[C@]23CC[C@@H](C)[C@H](C)[C@@H]2C2=CC[C@@H]4[C@@]5(C)CCC(=O)C(C)(C)[C@@H]5CC[C@@]4(C)[C@]2(C)CC3)CC1` the growth was -8.01% (active).
In the case of `CCCO/N=C/c1ccccn1`, the growth was 80.9% (inactive) and 105% (inactive).
In the case of `CN(C)CCN1C(=O)c2c(c3c4ccccc4n4c3c3c2c2ccccc2n3C2CC(O)C(O)C4(C)O2)C1=O` (centres undefined), the growth was 31.1% (inactive).
In the case of `CCOC(=O)c1c(-c2ccc(C)cc2)c(C#N)c(=O)n(-c2cccc(C(F)(F)F)c2)c1N`, the growth was 101% (inactive).
For `O=C1/C(=C/c2cn(-c3ccccc3)nc2-c2ccccc2)SC(=S)N1c1ccc(Cl)cc1`, the growth was 54% (inactive).
`CN(C)CCCn1c2c(c3ccc(N4CCNCC4)cc3c1=O)C(=O)c1ccccc1-2` was tested, and the growth was -4.22% (active).
For `CCOc1ccccc1NC(=O)c1cc2ccccc2cc1O`, the growth was 32.4% (inactive).
For `COc1ccc(C/C(C)=C(/c2ccc(OCCN3CCCCCC3)cc2)c2ccc(OC(=O)c3ccccc3)cc2)cc1`, the growth was 93% (inactive).

The compounds below were run on MOLT-4 leukemia in the same assay as above. Conditions: 10 µM unless noted.
`COc1ccc(C(=O)c2ccc(OC)c(OC)c2OC)cc1` was tested, and the growth was 41.5% (inactive) and 36.8% (inactive).
In the case of `O=C1/C(=C/c2ccccc2)CN(C(=O)C(Cl)Cl)C/C1=C\c1ccccc1`, the growth was 4.99% (active).
`C=C(C)[C@@H]1CC[C@]2(C(=O)O)CC[C@]3(C)[C@H](CC[C@@H]4[C@@]5(C)CCC(N)C(C)(C)[C@@H]5CC[C@]43C)[C@@H]12` (some centres undefined) was tested, and the growth was 25.7% (inactive).
For `N#C/C(=C\c1ccc(Br)cc1)n1nnc2c(F)cccc21`, the growth was 9.87% (active).
In the case of `COC1=CC(=O)C(OC)=C(O)C1=O`, the growth was 107% (inactive).
`CC(C)(C)c1cc(NC(=O)Nc2ccc(-c3cn4c(n3)sc3cc(OCCN5CCOCC5)ccc34)cc2)no1` was tested, and the growth was 1.69% (active) and 40% (inactive).
In the case of `COc1cccc(C2C(C#N)=C(N)Oc3cc(OCCCCCC[P+](c4ccccc4)(c4ccccc4)c4ccccc4)ccc32)c1` (centres undefined), the growth was -15.8% (active).
In the case of `COc1ccc(-c2ccccc2)cc1-c1c(Nc2cc(Cl)cc(Cl)c2O)c(=O)c1=O`, the growth was 13.2% (inactive).
In the case of `Cc1ccc(S(=O)(=O)Nc2cc(Sc3ccccc3)c(O)c3ccccc23)cc1`, the growth was -32.2% (active).
In the case of `COC(=O)c1[nH]nc(OC)c1C1(C(C#N)c2nc3ccccc3s2)CCCc2ccccc21` (centres undefined), the growth was 102% (inactive).
For `COc1ccc(-c2cc(-c3cccc(Cl)c3)c(C#N)c(=O)[nH]2)c(OC)c1`, the growth was 103% (inactive).
With `Cc1nc(-n2[nH]c(=O)ccc2=O)sc1N=Nc1ccccc1` the growth was 99.4% (inactive).
In the case of `COc1ccc(-c2csc(NC(=O)CN3CCN(CCO)CC3)n2)cc1NS(=O)(=O)c1cccc2c(N(C)C)cccc12`, the growth was 65.4% (inactive).
`COc1ccc(-c2[nH]c3ccccc3c2-c2ccc(OC)cc2)cc1` was tested, and the growth was 49.9% (inactive).
In the case of `COc1ccc(/C=N\Nc2nc(SCC(C)C)nc(-c3ccc(OC)cc3)c2C#N)cc1`, the growth was 30.2% (inactive).
For `CN(C)C(=O)c1cc2cnc(Nc3ccc(-c4csc5c(=S)cc(N6CCOCC6)oc45)cc3)nc2n1C1CCCC1`, the growth was 2.85% (active).
`O=C(Nc1ccc2ncsc2c1)c1csc(Nc2ccc3[nH]ncc3c2)n1` was tested, and the growth was 49.8% (inactive).
In the case of `NS(=O)(=O)c1ccc(C(=O)N=Nc2c(O)[nH]c3c(F)cccc23)cc1`, the growth was 124% (inactive).
With `C/C=C(\C)C(=O)N[C@H]1CC[C@]2(C)C3CC[C@@]4(C)C(CC[C@@H]4C(C)N(C)C)C3CCC2[C@H]1OC(C)=O` (some centres undefined) the growth was 11.2% (inactive).
For `CC(=O)N1N=C(c2ccc(Nc3nc(Nc4ccc(F)cc4)nc(Nc4ccc(Cl)cc4)n3)cc2)CC1c1ccc(N(C)C)cc1` (centres undefined), the growth was 29.4% (inactive).
In the case of `ON=C1CCCCCCCC1`, the growth was 101% (inactive) and 96.2% (inactive).
In the case of `Cc1ccc(NC(=O)c2sc3nc(C)c(C(=O)c4ccccc4)cc3c2N)cc1`, the growth was 104% (inactive).
In the case of `O=C(/C=C/c1ccc([N+](=O)[O-])cc1)c1ccccc1`, the growth was 55.1% (inactive).
